Reference: article PMC7862700, “An all-to-all approach to the identification of sequence-specific readers for epigenetic DNA modifications on cytosine”

How the values were obtained:
Assay in all cases: DAPPL (digital affinity profiling via proximity ligation, sequencing); 10 mM Tris-HCl pH 7.5, 50 mM NaCl, 1 mM DTT, 4% glycerol, room temperature, 30 min; GST-TFs on glutathione beads, 16-mer random dsDNA library, 0.1% formaldehyde crosslink after washing; high values mean tight binding
[1] = target: T1, FEV (Homo sapiens, UniProt Q99581 1-238); conditions: protein: recombinant; tags: N-terminal GST; dsDNA, one strand shown
T1 sequence: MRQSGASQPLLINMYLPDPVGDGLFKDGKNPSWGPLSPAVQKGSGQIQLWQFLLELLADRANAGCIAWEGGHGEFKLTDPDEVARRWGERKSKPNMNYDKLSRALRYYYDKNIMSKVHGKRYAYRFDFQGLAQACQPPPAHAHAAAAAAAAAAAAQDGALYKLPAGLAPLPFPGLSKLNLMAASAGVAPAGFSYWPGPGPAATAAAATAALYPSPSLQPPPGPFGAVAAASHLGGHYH
In short: (§1)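 Human transcription factors carrying a GST fusion were produced in yeast, bound to glutathione beads, tagged with DNA barcodes and pooled together with a tag-only sample. Each pool was held with 200 nmole of a random double-stranded 16-mer DNA library in Tris/NaCl/DTT/glycerol buffer for 30 min at room temperature, then washed, crosslinked in 0.1% formaldehyde, proximity-ligated with BsaI/T4 ligase (1 h, 37 °C), PCR-amplified and sequenced on an Illumina NextSeq500. Binding signal is the read frequency of each hexamer for a given factor divided by its frequency in the tag-only sample.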

[2] = target: ETV5 (Homo sapiens, UniProt P41161 1-510); conditions: protein: recombinant; tags: N-terminal GST; dsDNA, one strand shown
ETV5, sequence (P41161 whole entry): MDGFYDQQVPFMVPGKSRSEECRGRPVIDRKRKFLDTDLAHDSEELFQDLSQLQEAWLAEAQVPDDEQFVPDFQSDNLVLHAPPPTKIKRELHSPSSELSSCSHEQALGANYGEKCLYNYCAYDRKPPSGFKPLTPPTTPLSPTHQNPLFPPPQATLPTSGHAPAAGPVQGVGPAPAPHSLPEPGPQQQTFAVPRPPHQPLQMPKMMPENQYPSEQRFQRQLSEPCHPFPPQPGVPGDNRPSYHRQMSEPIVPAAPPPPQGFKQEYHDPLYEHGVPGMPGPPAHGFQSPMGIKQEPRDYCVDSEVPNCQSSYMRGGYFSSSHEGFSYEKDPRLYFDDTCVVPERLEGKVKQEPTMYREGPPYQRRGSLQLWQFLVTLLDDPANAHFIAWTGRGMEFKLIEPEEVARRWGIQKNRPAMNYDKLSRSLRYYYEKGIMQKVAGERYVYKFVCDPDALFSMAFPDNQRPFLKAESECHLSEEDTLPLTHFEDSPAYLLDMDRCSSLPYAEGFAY
In short: as §1

[3] = target: HSF1 (Homo sapiens, UniProt Q00613 1-529); conditions: protein: recombinant; tags: N-terminal GST; chain copies: 3; dsDNA, one strand shown
HSF1, sequence (Q00613 whole entry): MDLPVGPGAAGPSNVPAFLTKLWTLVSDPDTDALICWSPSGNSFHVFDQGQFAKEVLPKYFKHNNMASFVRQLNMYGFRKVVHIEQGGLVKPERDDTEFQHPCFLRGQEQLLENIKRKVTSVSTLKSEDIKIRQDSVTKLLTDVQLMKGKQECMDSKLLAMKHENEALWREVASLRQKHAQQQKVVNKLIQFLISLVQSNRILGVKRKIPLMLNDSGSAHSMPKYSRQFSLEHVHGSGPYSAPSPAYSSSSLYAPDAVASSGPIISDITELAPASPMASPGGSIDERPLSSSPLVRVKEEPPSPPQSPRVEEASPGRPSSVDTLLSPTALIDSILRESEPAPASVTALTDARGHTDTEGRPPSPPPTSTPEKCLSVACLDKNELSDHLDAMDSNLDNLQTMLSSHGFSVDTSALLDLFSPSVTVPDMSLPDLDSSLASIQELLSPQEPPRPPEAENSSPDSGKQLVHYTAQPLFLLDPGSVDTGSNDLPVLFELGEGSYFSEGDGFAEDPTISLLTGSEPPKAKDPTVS
In short: as §1

[4] = target: T2, SPIC (Homo sapiens, UniProt Q8N5J4 1-248); conditions: protein: recombinant; tags: N-terminal GST; dsDNA, one strand shown
T2 sequence: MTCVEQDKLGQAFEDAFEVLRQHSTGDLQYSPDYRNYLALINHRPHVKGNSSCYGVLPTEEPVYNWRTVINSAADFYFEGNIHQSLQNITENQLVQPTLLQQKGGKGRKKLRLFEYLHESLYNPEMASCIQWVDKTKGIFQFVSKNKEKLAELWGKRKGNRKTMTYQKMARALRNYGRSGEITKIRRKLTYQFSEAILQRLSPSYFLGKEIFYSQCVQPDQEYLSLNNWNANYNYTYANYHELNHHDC
In short: as §1

[5] = target: ELF4 (Homo sapiens, UniProt Q99607 1-663); conditions: protein: recombinant; tags: N-terminal GST; dsDNA, one strand shown
ELF4, sequence (Q99607 whole entry): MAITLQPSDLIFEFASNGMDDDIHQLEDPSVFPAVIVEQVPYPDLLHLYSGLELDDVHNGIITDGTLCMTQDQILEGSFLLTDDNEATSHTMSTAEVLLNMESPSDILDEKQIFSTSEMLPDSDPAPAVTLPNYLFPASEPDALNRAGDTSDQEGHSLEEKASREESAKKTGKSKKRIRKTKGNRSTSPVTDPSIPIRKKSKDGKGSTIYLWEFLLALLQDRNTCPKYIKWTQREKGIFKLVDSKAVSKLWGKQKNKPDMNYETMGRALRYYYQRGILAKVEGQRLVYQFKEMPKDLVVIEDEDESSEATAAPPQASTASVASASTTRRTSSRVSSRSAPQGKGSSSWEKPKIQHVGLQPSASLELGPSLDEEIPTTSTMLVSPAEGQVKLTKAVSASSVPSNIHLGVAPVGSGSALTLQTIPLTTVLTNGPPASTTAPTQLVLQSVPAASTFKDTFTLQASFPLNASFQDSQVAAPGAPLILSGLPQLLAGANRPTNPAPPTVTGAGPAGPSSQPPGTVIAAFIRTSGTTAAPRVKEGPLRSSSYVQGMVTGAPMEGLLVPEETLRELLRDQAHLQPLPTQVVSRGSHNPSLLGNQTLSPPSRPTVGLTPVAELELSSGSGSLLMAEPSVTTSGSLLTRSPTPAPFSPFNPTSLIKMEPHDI
In short: as §1

[6] = target: T3, ELK4 (Homo sapiens, UniProt P28324-2 1-405); conditions: protein: recombinant; tags: N-terminal GST; dsDNA, one strand shown
T3 sequence: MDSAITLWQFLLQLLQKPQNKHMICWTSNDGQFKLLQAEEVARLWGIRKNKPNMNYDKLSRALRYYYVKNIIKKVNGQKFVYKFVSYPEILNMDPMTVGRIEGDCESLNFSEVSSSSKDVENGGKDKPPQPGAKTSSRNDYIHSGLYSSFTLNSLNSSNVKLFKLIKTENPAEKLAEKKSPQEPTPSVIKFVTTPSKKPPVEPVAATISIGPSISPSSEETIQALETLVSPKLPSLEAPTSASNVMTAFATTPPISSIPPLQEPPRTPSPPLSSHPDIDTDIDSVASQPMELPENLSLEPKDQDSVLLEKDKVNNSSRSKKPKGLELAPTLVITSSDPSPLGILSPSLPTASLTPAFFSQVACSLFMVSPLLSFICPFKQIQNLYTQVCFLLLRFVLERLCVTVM
In short: as §1

[7] = target: T4, ETV2 (Homo sapiens, UniProt O00321 1-342); conditions: protein: recombinant; tags: N-terminal GST; dsDNA, one strand shown
T4 sequence: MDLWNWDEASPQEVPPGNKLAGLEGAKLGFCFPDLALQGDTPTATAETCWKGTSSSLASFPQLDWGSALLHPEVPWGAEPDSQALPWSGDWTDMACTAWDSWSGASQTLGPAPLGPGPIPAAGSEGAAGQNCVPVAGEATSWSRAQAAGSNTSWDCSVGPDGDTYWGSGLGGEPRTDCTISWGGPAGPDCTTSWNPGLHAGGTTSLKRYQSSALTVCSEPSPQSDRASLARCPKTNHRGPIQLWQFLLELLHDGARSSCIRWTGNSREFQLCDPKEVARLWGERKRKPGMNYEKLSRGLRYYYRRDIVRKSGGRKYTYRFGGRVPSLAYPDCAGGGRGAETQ
In short: as §1

[8] = target: T5, ELF3 (Homo sapiens, UniProt P78545 1-371); conditions: protein: recombinant; tags: N-terminal GST; dsDNA, one strand shown
T5 sequence: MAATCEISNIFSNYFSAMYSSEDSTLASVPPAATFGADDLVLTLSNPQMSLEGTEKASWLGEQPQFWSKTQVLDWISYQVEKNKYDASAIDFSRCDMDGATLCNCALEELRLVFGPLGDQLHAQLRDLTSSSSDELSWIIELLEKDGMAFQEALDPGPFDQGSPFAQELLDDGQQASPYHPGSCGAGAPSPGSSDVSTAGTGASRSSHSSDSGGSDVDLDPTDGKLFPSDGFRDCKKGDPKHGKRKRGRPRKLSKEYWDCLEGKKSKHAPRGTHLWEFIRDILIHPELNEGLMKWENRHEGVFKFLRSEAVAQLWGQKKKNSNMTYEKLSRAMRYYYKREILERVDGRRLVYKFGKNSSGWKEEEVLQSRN
In short: as §1

[9] = target: CRX (Homo sapiens, UniProt O43186 1-299); conditions: protein: recombinant; tags: N-terminal GST; dsDNA, one strand shown
CRX, sequence (O43186 whole entry): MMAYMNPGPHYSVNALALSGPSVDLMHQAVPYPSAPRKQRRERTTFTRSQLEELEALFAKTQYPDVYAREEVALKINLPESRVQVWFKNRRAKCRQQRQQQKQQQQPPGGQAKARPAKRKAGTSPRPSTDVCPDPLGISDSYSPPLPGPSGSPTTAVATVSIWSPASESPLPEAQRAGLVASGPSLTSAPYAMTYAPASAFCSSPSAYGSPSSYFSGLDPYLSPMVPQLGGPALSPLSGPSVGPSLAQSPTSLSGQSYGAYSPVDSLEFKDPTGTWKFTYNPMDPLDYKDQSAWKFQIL
In short: as §1

[10] = target: ETV1 (Homo sapiens, UniProt P50549 1-477); conditions: protein: recombinant; tags: N-terminal GST; dsDNA, one strand shown
ETV1, sequence (P50549 whole entry): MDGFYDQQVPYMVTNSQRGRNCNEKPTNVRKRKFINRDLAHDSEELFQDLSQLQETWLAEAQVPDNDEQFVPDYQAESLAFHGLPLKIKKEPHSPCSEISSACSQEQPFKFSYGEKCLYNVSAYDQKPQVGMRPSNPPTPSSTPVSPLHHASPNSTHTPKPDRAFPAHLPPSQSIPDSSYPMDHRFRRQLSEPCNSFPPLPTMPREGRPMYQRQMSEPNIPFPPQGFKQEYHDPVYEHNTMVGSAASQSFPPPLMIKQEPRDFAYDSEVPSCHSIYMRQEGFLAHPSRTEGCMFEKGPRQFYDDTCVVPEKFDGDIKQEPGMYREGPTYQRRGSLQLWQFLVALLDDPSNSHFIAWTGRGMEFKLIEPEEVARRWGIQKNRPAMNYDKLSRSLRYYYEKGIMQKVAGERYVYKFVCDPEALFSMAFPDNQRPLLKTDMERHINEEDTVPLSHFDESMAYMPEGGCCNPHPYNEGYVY
In short: as §1

[11] = target: T6, ERF (Homo sapiens, UniProt P50548 1-548); conditions: protein: recombinant; tags: N-terminal GST; dsDNA, one strand shown
T6 sequence: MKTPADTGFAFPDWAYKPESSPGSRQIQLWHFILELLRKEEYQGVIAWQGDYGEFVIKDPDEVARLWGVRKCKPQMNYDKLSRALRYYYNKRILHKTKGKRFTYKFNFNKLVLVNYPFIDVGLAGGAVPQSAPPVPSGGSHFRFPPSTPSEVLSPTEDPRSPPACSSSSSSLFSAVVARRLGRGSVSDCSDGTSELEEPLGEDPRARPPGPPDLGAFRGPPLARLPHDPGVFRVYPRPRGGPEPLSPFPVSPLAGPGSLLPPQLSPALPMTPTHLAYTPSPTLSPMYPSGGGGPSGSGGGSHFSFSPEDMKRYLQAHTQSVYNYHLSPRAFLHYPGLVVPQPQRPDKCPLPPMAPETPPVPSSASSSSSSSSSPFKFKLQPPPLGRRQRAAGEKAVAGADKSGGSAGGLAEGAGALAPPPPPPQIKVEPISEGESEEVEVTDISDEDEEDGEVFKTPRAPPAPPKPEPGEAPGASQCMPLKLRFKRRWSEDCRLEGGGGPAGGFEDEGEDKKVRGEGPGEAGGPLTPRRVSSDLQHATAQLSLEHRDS
In short: as §1

[12] = target: T7, ETV3L (Homo sapiens, UniProt Q6ZN32 1-361); conditions: protein: recombinant; tags: N-terminal GST; dsDNA, one strand shown
T7 sequence: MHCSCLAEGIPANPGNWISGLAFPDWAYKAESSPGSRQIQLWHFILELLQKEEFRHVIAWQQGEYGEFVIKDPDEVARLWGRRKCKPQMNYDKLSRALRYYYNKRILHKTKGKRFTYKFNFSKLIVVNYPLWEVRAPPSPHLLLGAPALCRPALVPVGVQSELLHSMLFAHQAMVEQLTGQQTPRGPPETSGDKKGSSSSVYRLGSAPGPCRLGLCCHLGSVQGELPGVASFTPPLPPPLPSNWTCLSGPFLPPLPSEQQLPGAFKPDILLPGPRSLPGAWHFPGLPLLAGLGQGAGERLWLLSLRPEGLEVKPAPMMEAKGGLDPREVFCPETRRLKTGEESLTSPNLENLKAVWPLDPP
In short: as §1

[13] = target: T8, ETS2 (Homo sapiens, UniProt P15036 1-469); conditions: protein: recombinant; tags: N-terminal GST; dsDNA, one strand shown
T8 sequence: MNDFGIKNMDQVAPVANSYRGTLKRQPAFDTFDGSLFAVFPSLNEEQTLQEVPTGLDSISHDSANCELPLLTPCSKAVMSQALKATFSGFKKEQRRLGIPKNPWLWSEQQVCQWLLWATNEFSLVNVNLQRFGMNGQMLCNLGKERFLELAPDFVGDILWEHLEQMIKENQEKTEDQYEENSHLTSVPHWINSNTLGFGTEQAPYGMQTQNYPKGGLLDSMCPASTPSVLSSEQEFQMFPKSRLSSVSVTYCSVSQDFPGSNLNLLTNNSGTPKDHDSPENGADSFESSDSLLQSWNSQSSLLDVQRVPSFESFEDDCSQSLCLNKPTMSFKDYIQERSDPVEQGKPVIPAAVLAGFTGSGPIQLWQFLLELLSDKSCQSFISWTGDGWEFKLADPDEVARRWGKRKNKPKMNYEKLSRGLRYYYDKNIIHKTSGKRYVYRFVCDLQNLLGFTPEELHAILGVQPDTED
In short: as §1

[14] = target: T9, SPDEF (Homo sapiens, UniProt O95238 1-335); conditions: protein: recombinant; tags: N-terminal GST; dsDNA, one strand shown
T9 sequence: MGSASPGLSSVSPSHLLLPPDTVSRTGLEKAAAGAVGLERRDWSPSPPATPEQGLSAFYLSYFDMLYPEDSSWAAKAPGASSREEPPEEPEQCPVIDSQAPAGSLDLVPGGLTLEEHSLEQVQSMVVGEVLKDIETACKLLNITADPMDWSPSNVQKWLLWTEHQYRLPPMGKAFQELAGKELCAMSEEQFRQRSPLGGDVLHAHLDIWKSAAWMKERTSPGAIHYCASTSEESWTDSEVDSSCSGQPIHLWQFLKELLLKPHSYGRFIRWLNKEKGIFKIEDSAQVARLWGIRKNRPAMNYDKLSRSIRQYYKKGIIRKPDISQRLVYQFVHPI
In short: as §1

[15] = target: T10, ETV7 (Homo sapiens, UniProt Q9Y603 1-341); conditions: protein: recombinant; tags: N-terminal GST; dsDNA, one strand shown
T10 sequence: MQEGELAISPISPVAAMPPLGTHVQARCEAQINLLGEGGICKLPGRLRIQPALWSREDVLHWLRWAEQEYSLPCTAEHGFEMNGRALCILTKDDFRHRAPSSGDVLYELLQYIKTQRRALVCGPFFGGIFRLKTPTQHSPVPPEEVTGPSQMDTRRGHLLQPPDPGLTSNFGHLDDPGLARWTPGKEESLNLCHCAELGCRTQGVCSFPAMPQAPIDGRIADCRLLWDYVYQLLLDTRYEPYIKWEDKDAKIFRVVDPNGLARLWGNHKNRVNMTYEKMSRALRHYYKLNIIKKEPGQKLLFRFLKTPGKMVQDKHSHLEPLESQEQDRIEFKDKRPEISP
In short: as §1

[16] = target: T11, ELF5 (Homo sapiens, UniProt Q9UKW6-2 1-255); conditions: protein: recombinant; tags: N-terminal GST; dsDNA, one strand shown
T11 sequence: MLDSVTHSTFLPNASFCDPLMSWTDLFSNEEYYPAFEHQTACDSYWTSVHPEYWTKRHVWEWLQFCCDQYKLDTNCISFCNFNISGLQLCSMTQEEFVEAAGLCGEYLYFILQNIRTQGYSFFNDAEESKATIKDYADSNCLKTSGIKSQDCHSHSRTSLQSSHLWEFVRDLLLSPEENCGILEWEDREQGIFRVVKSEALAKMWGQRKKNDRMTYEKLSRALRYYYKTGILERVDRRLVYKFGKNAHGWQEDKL
In short: as §1

[17] = target: T12, ETV3 (Homo sapiens, UniProt P41162-2 1-143); conditions: protein: recombinant; tags: N-terminal GST; dsDNA, one strand shown
T12 sequence: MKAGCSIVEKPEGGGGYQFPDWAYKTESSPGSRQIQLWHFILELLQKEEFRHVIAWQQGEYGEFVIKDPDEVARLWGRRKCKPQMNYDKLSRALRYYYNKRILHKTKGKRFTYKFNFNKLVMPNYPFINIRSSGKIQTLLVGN
In short: as §1

[18] = target: ETV6 (Homo sapiens, UniProt P41212 1-452); conditions: protein: recombinant; tags: N-terminal GST; dsDNA, one strand shown
ETV6, sequence (P41212 whole entry): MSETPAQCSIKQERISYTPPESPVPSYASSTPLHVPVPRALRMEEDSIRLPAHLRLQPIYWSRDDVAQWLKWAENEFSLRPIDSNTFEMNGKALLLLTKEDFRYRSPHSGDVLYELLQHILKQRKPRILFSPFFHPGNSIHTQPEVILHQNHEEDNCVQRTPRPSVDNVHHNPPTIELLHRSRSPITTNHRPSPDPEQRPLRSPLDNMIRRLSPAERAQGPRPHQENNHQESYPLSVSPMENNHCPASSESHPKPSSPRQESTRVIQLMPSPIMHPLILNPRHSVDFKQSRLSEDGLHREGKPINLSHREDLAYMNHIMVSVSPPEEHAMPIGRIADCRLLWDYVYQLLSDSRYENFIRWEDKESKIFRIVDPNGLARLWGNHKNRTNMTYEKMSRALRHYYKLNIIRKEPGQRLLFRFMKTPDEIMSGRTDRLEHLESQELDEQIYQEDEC
In short: as §1

Q: For TCTCTG, which binding signal [1] is on record?
A: The binding signal was 1.53 fold enrichment (6-mer frequency, TF over GST control).

Q: What about the binding signal [2] of the same sequence?
A: The binding signal was 1.43 fold enrichment (6-mer frequency, TF over GST control).

Q: What about the binding signal [3] of the same sequence?
A: Its binding signal is 1.73 fold enrichment (6-mer frequency, TF over GST control).

Q: And the binding signal [4]?
A: Its binding signal is 1.59 fold enrichment (6-mer frequency, TF over GST control).

Q: And the binding signal [5]?
A: Its binding signal is 1.58 fold enrichment (6-mer frequency, TF over GST control).

Q: And the binding signal [6]?
A: The binding signal was 1.69 fold enrichment (6-mer frequency, TF over GST control).

Q: And the binding signal [7]?
A: The binding signal was 1.45 fold enrichment (6-mer frequency, TF over GST control).

Q: What about the binding signal [8] of the same sequence?
A: Its binding signal is 1.37 fold enrichment (6-mer frequency, TF over GST control).

Q: What about the binding signal [9] of the same sequence?
A: Its binding signal is 1.49 fold enrichment (6-mer frequency, TF over GST control).

Q: And the binding signal [10]?
A: Its binding signal is 1.46 fold enrichment (6-mer frequency, TF over GST control).

Q: What about the binding signal [11] of the same sequence?
A: The binding signal was 1.49 fold enrichment (6-mer frequency, TF over GST control).

Q: What about the binding signal [12] of the same sequence?
A: The binding signal was 1.49 fold enrichment (6-mer frequency, TF over GST control).

Q: What about the binding signal [13] of the same sequence?
A: Its binding signal is 1.61 fold enrichment (6-mer frequency, TF over GST control).

Q: What about the binding signal [14] of the same sequence?
A: Its binding signal is 1.5 fold enrichment (6-mer frequency, TF over GST control).

Q: And the binding signal [15]?
A: The binding signal was 1.29 fold enrichment (6-mer frequency, TF over GST control).

Q: What about the binding signal [16] of the same sequence?
A: Its binding signal is 1.42 fold enrichment (6-mer frequency, TF over GST control).

Q: What about the binding signal [17] of the same sequence?
A: Its binding signal is 1.48 fold enrichment (6-mer frequency, TF over GST control).

Q: What about the binding signal [18] of the same sequence?
A: The binding signal was 1.52 fold enrichment (6-mer frequency, TF over GST control).
